# According to publication PMC6792352, “Limited Chemical Structural Diversity Found to Modulate Thyroid Hormone Receptor in the Tox21 Chemical Library” (Environmental Health Perspectives, 2019):
# Counter-ions that a name gives are not always drawn.
# Test system: thyroid hormone receptor (endogenous TRα and TRβ)
# Parameters: species or system GH3-TRE-Luc (rat pituitary); GH3-TRE-Luc luciferase reporter, antagonist mode against 1 nM T3, loss of signal, qHTS
# Conditions: read-out: Average AC50 (uM) GH3-TRE-Antag, antagonist mode, 1 nM T3, no GH3 cytotoxicity hit
row,Structure (SMILES),AC50 [µM]
1,CS(=O)(=O)Nc1ccc([N+](=O)[O-])cc1Oc1ccccc1 [Nimesulide],> 20
2,CC(C)NC(=O)N1CC(=O)N(c2cc(Cl)cc(Cl)c2)C1=O [Iprodione],59.3
3,C#C[C@]1(O)CC[C@H]2[C@@H]3CCC4=CC(=O)CCC4=C3C=C[C@@]21CC [Gestrinone],24.3
4,COC(C)(C)CCCC(C)C/C=C/C(C)=C/C(=O)OC(C)C (stereo not drawn) [Methoprene],43.4
5,"Nc1c2ccccc2nc2ccccc12 [9-Aminoacridine, monohydrochloride, monohydrate]",3.62
6,O=S1(=O)c2cccc3cccc(c23)N1CCCN1CCN(c2ccc(F)cc2)CC1 [Fananserin],> 50
7,"COc1ccc(C(=O)c2ccccc2O)c(O)c1 [2,2'-Dihydroxy-4-methoxybenzophenone]",> 20
8,"CC(=O)Nc1ccn(C2COC(COC(=O)c3ccccc3)O2)c(=O)n1 (stereo not drawn) [{4-[4-(Acetylamino)-2-oxopyrimidin-1(2H)-yl]-1,3-dioxolan-2-yl}methyl benzoate]",11.4
9,CCCCCCCCCCCCCCCCCCCCCC(=O)Nc1ccn([C@@H]2O[C@H](CO)[C@@H](O)[C@@H]2O)c(=O)n1 [Enocitabine],17.3
